Hit rate of the full screen: of about 52,000 compounds, about 4,300 (8.3%) were called active. The full list was thinned out, with actives kept by preference. Values without a mark were called inactive. No stated cut-off is given here; in the data, active means survival mostly below about 52% (no sharp cut-off); inactive means mostly above about 56%.

From PubChem BioAssay AID463173 (ICCB-Longwood Screening Facility, Harvard Medical School, 2010) come the findings set out here.

In this test the test system is DeltatarO mutant. Briefly: S. aureus survival, RN4220 and DeltatarO strains – OD600, teichoic acid synthesis inhibitors, primary screen (AID 463173). Particulars: S. aureus RN4220 wild type/DeltatarO growth, OD600, 18 h, hits give low values, screened at 18.75 µg/mL (by protocol).
As to `COc1ccc(CNS(=O)(=O)c2ccc(-c3cc(C(F)(F)F)on3)s2)cc1OC`, the survival is 118%. For the compound `COc1ccc(CNC(=O)c2ccc3nc(CCc4ccccc4)oc3c2)cc1OC`, the survival is 79%.

Consider `CC(C)NC(=O)c1ccc(Cn2c(=O)c3cccn3c3cccnc32)cc1`, for which the survival is 44% (active). Consider `CCOc1ccccc1C(=O)N1CCN(CCc2ccccn2)CC1`, for which the survival was 67% (active). For the compound `COc1cc(C(=O)NCC(c2ccco2)S(=O)(=O)c2cccs2)cc(OC)c1OC` (configuration not stated), the survival is 91%. As to `Oc1ccccc1C1OC2CCCCC2C2=CCCCC21` (configuration not stated), the survival was 34% (active).

Take `CCOc1ccc(-c2csc(/C(C#N)=C/c3ccc(Br)cc3)n2)cc1`: the survival was 55%. The figure for `COC(=O)C1=C(C)NC(=O)C1(NC(=O)c1cc(OC)c(OC)c(OC)c1)C(F)(F)F` (configuration not stated) is 54%.

Regarding `CC(=O)c1ccc(N2CCN(S(=O)(=O)c3cc(-c4onc(C)c4C)ccc3C)CC2)cc1`, the survival was 84%. The figure for `CCN1C(=O)C(O)(c2c(C)[nH]c3ccccc23)c2ccccc21` (configuration not stated) is 54%; for `CC(C)CC(=O)Nc1cccc(-c2cn3cccnc3n2)c1` it is 83%.

For `CCOc1ccccc1NC(=O)C(c1ccccc1)N1Cc2ccccc2C1=O` (configuration not stated), the survival was 96%. For `COc1ccccc1Cn1c(CNS(=O)(=O)c2ccc3c(c2)CCCC3)nc2cccnc21`, the survival is 96%. As to `CCN(c1cccc(C)c1)S(=O)(=O)c1c(C)nc2sc(C)cn2c1=O`, the survival was 73%.

Take `Cc1ccc(-c2nc(CS(=O)(=O)CC(=O)NCc3ccccc3Cl)c(C)o2)cc1`: the survival is 56%.

Consider `COc1ccc(N(C(=O)/C=C\C(=O)Nc2ccc(Cl)cc2)C(C(=O)NCc2ccco2)c2ccc(C)cc2)cc1` (configuration not stated), for which the survival was 115%. Turning to `O=C(Cc1ccccc1)Nc1cc(-c2nc3cc(Cl)ccc3o2)ccc1Cl`, the survival was 68%. For the compound `COc1ccc(/C=C/c2nc(C#N)c(NC3CCCCC3)o2)cc1OC`, the survival is 36% (active). The figure for `COc1ccc(C(=O)NNc2ncnc3c2cnn3-c2ccccc2)cc1` is 92%; for `CCCS(=O)(=O)c1c(Nc2ccccc2C)sc(C(=O)c2ccccc2)c1N` it is 28% (active); for `CC(=O)Nc1ccc(S(=O)(=O)N2CCC(N3CCN(Cc4ccc(C)cc4)C(=O)C3=O)CC2)cc1` it is 83%. Regarding `Cc1ccc(CNC(=O)C(C)n2c(=O)cc(C(F)(F)F)c3c(C)nn(C)c32)cc1` (configuration not stated), the survival is 67%.

On to `Cc1ccc(N2CCN(C(=O)Cn3ncc4c([nH]c5ccc(C)cc54)c3=O)CC2)c(C)c1`, for which the survival is 94%. `Cc1cc(NC(=O)CCc2nc3cccnc3n2Cc2cccs2)ccc1Br`: the survival was 50%. In the case of `CCC1CN(C(=O)N2CCC(C(=O)NCc3ccc(OC)cc3OC)CC2)c2cc(C)ccc2O1` (configuration not stated), the survival was 79%. The figure for `Cc1nn(-c2ccccc2)c(OC(=O)C(C)C)c1Sc1ccc(Cl)cc1` is 36% (active); for `CC1CCCN(Cc2c(O)ccc3c(=O)c(-c4ccc(Cl)cc4)c(C(F)(F)F)oc23)C1` (configuration not stated) it is 46% (active); for `COc1ccc(CCNc2oc(/C=C/c3ccc(OC)c(OC)c3)nc2C#N)cc1` it is 90%. `CCC(C)(C)n1nnnc1CN(Cc1ccc(Cl)cc1)CC1CCCO1` (configuration not stated): the survival was 76%. Turning to `CC(=O)N1CCCC1c1nc2ccccc2n1Cc1cccc(C)c1` (configuration not stated), the survival is 72%. In the case of `Cc1ccc2cccc(NC(=O)c3ccc(-c4ccc(Cl)cc4Cl)o3)c2n1`, the survival is 67%.

For `O=C(CS(=O)(=O)c1cccc2nsnc12)Nc1ccccc1Cl`, the survival was 71%. The figure for `CC(C)CCNC(=O)c1ccc2c(c1)N(C)C(=O)c1ccccc1S2` is -5% (active).

For `CCOC(=O)c1ccc(CN(Cc2ccc(F)cc2)S(=O)(=O)c2ccc(F)cc2)cc1`, the survival was 87%.

For the compound `O=[N+]([O-])c1ccc(S(=O)(=O)N2CCn3cccc3C2c2ccc(Br)cc2)cc1` (configuration not stated), the survival was 75%. The figure for `Cc1cccc(C)c1NC(=O)Cn1c(=O)n(CCC(=O)NCc2ccc3c(c2)OCO3)c(=O)c2sccc21` is 90%; for `CCOc1ccc(CCNC(=O)c2ccc(CS(=O)Cc3cccc(Cl)c3)o2)cc1` (configuration not stated) it is 50%; for `COc1ccc(CC(=O)N2CC(=O)Nc3ccc(F)cc3C2c2ccccc2)cc1` (configuration not stated) it is 79%. The value for `COc1ccc(OC)c(NC(=O)COCc2cc(-c3ccc(F)cc3)on2)c1` was 93%; that for `O=C(c1ccc(F)cc1)N1CCC(c2nc3ccccc3s2)CC1` was 76%. Consider `O=C(Nc1nc2c(F)cccc2s1)c1ccc(S(=O)(=O)N2CCCc3ccccc32)cc1`, for which the survival is 102%.

With `Cc1ccccc1Cn1nnc2c(=O)[nH]c(C3CCN(C(=O)c4ccc(F)cc4)CC3)nc21`, the survival is 52% (active). Consider `COc1ccc2c(c1)-c1nc(NC(=O)c3cc(Cl)ccc3OC)sc1CC2`, for which the survival was 69%. On to `CC1Cc2ccccc2N1C(=O)CSc1nnnn1Cc1ccccc1` (configuration not stated), for which the survival is 91%. Turning to `O=C(C1CCCCC1)N(Cc1nc2sc3c(c2c(=O)[nH]1)CCCC3)Cc1cccs1`, the survival was 66%. The value for `COc1ccc(C(=O)Nc2nc3c(s2)Cc2cc(OC)ccc2-3)cc1` was 55%; that for `CC(=O)Nc1ccc(NC(=O)c2cc(=O)c3ccccc3o2)cc1` was 59%; that for `CCc1nn(C(C)C(=O)N2CCN(c3cccc(C(F)(F)F)c3)CC2)c(=O)c2cc3occc3n12` (configuration not stated) was 73%. As for `CC(C)CN1C(=O)c2ccc(Br)cc2C1=O`, the survival is 67%. As for `Cc1ccc(-n2c(SCC(=O)Nc3ccc4c(c3)OCO4)nc3c([nH]c4ccccc43)c2=O)cc1`, the survival is 128%. Regarding `CCCc1cc(=O)[nH]c2nnc(SCCC(C)C)n12`, the survival is 90%.

Regarding `Fc1ccc(N2CCN(c3nc4ccccc4c4nc(-c5cccnc5)nn34)CC2)cc1`, the survival is 93%.

Regarding `CCCN1CC=C2C(C1)C(c1ccc(C(=O)OC)cc1)C(C#N)=C(N)C2(C#N)C#N` (configuration not stated), the survival was 51% (active). The figure for `Cc1nn(-c2ccccc2)c2c1N(CCCC(=O)NCc1ccc(Cl)cc1)C(=O)CS2` is 94%; for `Cc1cccc(NC(=O)c2ccc(N(Cc3ccccc3)S(C)(=O)=O)cc2)c1` it is 48% (active); for `COC(=O)c1c(SC)nc2ccccc2c1OCc1cc(C)ccc1C` it is 144%. As for `NC(=O)CSc1nnc(Cn2cnc3ccccc32)o1`, the survival is 79%.

As to `COc1ccc(Cl)cc1NC(=O)c1nc(S(C)(=O)=O)ncc1N(Cc1ccc(C)cc1)Cc1ccco1`, the survival is 103%. As for `N#CC1=C(N)OC2=C(CCc3ccccc32)C1c1ccccc1` (configuration not stated), the survival is 2% (active).

`CCc1nnc(SCc2c(F)cccc2Cl)c2cc3sccc3n12`: the survival is 94%. Consider `Cc1ccc(C)c(NC(=O)CSc2ncc(S(=O)(=O)c3ccc(C)c(Cl)c3)c(=O)[nH]2)c1`, for which the survival is 66%. For `COc1ccc(C2c3c(-c4c(C)cc(C)cc4O)n[nH]c3C(=O)N2Cc2ccco2)cc1` (configuration not stated), the survival was 0% (active).

Regarding `CCC(=O)Nc1ccccc1-c1nc2ccccc2n(CC(=O)c2ccc(C)c(C)c2)c1=O`, the survival was 33% (active).

With `CCCCN(C)C(=O)C1CCCN(c2ncnc3onc(-c4ccc(F)cc4)c23)C1` (configuration not stated), the survival was 77%. The value for `COc1ccc(-c2noc(CSc3nnc(-c4ccncc4)n3-c3ccc(C)cc3)n2)cc1OC` was 67%; that for `CCCOC(=O)c1cccc(Nc2nc(C(=O)OCC)nc3ccccc23)c1` was 20% (active); that for `CC(C)OCCCn1c(=O)c2ccccc2n2c(-c3ccccc3)nnc12` was 105%. With `Cc1cccc(C(=O)Nc2cccc(OCc3cc(=O)n4cccc(C)c4n3)c2)c1`, the survival is 92%.

On to `CC1=C(C(=O)Nc2ccccc2)C(c2cccn2C)n2ncnc2N1` (configuration not stated), for which the survival is 95%. Take `Cc1c(Cl)cccc1-n1ncc(C(=O)Nc2ccc(Br)cc2F)c1C1CCNCC1`: the survival is 87%. The figure for `CCOC(=O)c1cccc2c1N[C@@H](c1ccc(F)cc1)[C@H]1CC=C[C@@H]21` is 4% (active); for `COc1cccc(OCCSc2nc3ccccc3n2CC(=O)N2CCOCC2)c1` it is 44% (active); for `COc1ccc(-n2nc(-c3ccc(C)cc3)c3cnc4cc(F)c(F)cc4c32)cc1` it is 88%.

`CCC(=O)Nc1ccccc1-c1nc2ccccc2n(C(C)C(=O)Nc2cccc(Cl)c2C)c1=O` (configuration not stated): the survival was 42% (active).

On to `Cc1cc(-c2ccc(C)c(S(=O)(=O)N(C)c3ccc(C)c(C)c3)c2)on1`, for which the survival was 86%. `O=C(Nc1ccccc1)C1CCN(C(=O)c2cccs2)CC1`: the survival is 67% (active). With `O=C(NCc1ccc(Cl)cc1)C1CCCN(c2nc3ccccc3n3cccc23)C1` (configuration not stated), the survival was 82%. As to `COc1ccc(-n2nc(C(=O)NCCc3cccc(C)c3)c3c4ccccc4n(C)c3c2=O)cc1Cl`, the survival was 89%. On to `CC1Oc2ccccc2N(CC(=O)NCc2ccccc2)C1=O` (configuration not stated), for which the survival is 92%. Turning to `Cc1cc(=O)[nH]c2nnc(SCCC(C)C)n12`, the survival is 73%. The value for `Cc1nn(S(=O)(=O)c2ccccc2)c(C)c1S(=O)(=O)N1CCC(C)CC1` was 72%; that for `CC1=C(C#N)C(c2cccc(Oc3ccccc3)c2)C2=C(CCCC2=O)N1` (configuration not stated) was 54%.

As for `Cc1cc(Nc2ccccc2C)nc(-n2nc(C)cc2C)n1`, the survival was 83%.

As to `O=C(NCc1ccccc1)C1CCN(C(=O)NCc2ccccc2)CC1`, the survival was 90%.

Take `CCSc1nnc(C2CCCN(CC(=O)Nc3nc(C)cs3)C2)n1C` (configuration not stated): the survival is 91%.

Take `CCOc1ccc(OCC)c(NC(=O)c2cnn(-c3ccc(F)cc3)c2-n2cccc2)c1`: the survival is 80%.

As to `O=C(Nc1sc2c(c1C(=O)NCC1CCCO1)CCCC2)c1cc(=O)c2ccccc2o1` (configuration not stated), the survival is 50%.
